# Data as given in PubChem BioAssay AID1508602 (The Scripps Research Institute Molecular Screening Center, 2020).
# Where “and” joins values, the source holds several entries; their conditions need not be identical. Equal entries are not always repeated. About 6,800 (1%) of roughly 650,000 compounds were called active. Rule as the data show it: active = activation above about 4.9%; inactive = the rest. The list comes from a sample in which actives are over-represented; it also holds similar structures and randomly drawn compounds.
# Molecular target: G-protein coupled receptor 151 (Homo sapiens) (UniProt Q8TDV0)
# Assay: activates the human receptor GPR151, primary screen, cell-based, PathHunter beta-arrestin, luminescence (AID 1508602);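 also: 0% = median of compound wells and 100% = cells with positive control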
# Conditions: PathHunter beta-arrestin GPR151 cells, at 11.2 µM, stronger effect = higher value
# G-protein coupled receptor 151 (Homo sapiens), sequence (Q8TDV0 whole entry, looked up): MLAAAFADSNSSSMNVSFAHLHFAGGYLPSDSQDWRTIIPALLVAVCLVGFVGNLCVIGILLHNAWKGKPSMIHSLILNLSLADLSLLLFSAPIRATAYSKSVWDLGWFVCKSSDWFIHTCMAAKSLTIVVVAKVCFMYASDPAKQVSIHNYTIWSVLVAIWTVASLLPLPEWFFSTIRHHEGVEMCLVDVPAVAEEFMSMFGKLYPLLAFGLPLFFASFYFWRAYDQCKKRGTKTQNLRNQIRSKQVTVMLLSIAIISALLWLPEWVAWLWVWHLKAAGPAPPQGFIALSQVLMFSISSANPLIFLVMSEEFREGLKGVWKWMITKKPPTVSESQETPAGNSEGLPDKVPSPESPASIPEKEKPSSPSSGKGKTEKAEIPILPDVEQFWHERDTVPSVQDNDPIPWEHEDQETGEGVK
row,SMILES,activation
1,CCOc1ccc(CN2CCN(Cc3ccc(C)o3)C(CCO)C2)cc1CO (stereo unspecified),1.78% (inactive)
2,N#CCCCSc1nnc(-c2ccc(C#N)cc2)o1,-0.162% (inactive)
3,O=C1CCC(CCNCc2ccccc2)N1CCc1ccccc1F (stereo unspecified),1.45% (inactive)
4,COc1cccc(CC(=O)N2CCc3nc(COc4ccccc4)c4c(c3C2)CO[C@@H](C)C4)c1,4.35% (inactive)
5,O=[N+]([O-])c1ccccc1S(=O)(=O)NCCSCc1ccc(Cl)cc1,-0.348% (inactive)
6,COc1cc(C2C3=C(CC(C)(C)CC3=O)Nc3ccc4ncccc4c32)ccc1OC(C)=O (stereo unspecified),-0.317% (inactive)
7,O=C(Nc1cccc(N2CCC(NCC3COc4ccccc4O3)CC2)c1)c1cccnc1 (stereo unspecified),0.419% (inactive)
8,Cc1ccc(N(CC(=O)N/N=C/c2ccc(C)c(C)c2C)S(C)(=O)=O)cc1,0.882% (inactive)
9,O=C(c1cc(=O)oc2cc(OCc3ccccc3)ccc12)N1CCN(c2ccccn2)CC1,-0.0035% (inactive)
10,CCc1nnc2n1N(C(C)=O)C(c1ccc3c(c1)CCCC3)=C(C(C)=O)S2,8.6% (active)
11,CC(=O)N(C)c1ccc(N=Cc2ccc3ccccc3c2)cc1,-0.522% (inactive)
12,COc1cc2ccccc2cc1C(=O)Nc1nc2ccc3ccccc3c2s1,-1.09% (inactive)
13,CCCS(=O)(=O)N1CCN=C1SCc1cccc(Cl)c1,-1.49% (inactive)
14,CC(=O)c1cccc(-c2nc(Nc3ccc(Oc4ccccc4)cc3)c3ncn(-c4ccsc4)c3n2)c1,5.34% (active)
15,COc1ccccc1NC(=O)C1CC12CCN(Cc1cccc(OCCO)c1)CC2 (stereo unspecified),-0.488% (inactive)
16,O=C(c1cccc(NS(=O)(=O)c2ccc(Cl)cc2)c1)N1CCCC1,-1.72% (inactive)
17,CCOc1cc(C#N)ccc1OCC(=O)NCc1ccc2c(c1)OCO2,-0.667% (inactive)
18,Cc1cn2c3c(=O)n(Cc4ccccc4)c(=O)n(C)c3nc2n1C,0.103% (inactive)
19,c1ccc(-c2nc(-c3cccs3)[nH]c2-c2cccs2)cc1,6.25% (active)
20,CCN1CCCC1CNc1nc(=S)[nH]c2ccccc12 (stereo unspecified),9.1% (active)
21,COCCN1C(=O)CC(CC(=O)N(C)C(C)C)(c2ccccc2F)C1=O (stereo unspecified),-1.69% (inactive)

row,SMILES,activation
1,Cc1ccc(NC(=O)CCn2c(=O)oc3ccccc32)cc1Cl,10.6% (active)
2,COC(=O)CCC(=O)Nc1ccc(S(=O)(=O)N2CCOCC2)cc1,-0.0636% (inactive)
3,CCOC(=O)c1[nH]c2ccc(OC)cc2c1NC(=S)N1CCN(c2ncccn2)CC1,2.39% (inactive)
4,C=CCNC(=O)C(=O)NCC1OCCCN1S(=O)(=O)c1ccccc1 (stereo unspecified),5.93% (active)
5,CCCOc1ccc([N+](=O)[O-])cc1C1NC(=S)NC(C)=C1C(=O)OC (stereo unspecified),-1.65% (inactive)
6,COc1ccc(CCNc2cc(C)nc(Nc3cccc(N(C)C)c3)n2)cc1,8.12% (active)
7,COc1ccc(NC(=O)C2CCCN2C(=O)Nc2ccccc2)cc1 (stereo unspecified),2.01% (inactive)
8,C=CCn1cnc2sc(C)c(-c3ccc(Cl)cc3)c2c1=O,1.23% (inactive)
9,Cc1ccc(-c2nnc(N3CCOCC3)c3ccccc23)cc1S(=O)(=O)N1CCCCC1,-0.605% (inactive)
10,O=C(C1CCCN1S(=O)(=O)c1ccc(Cl)cc1)N1CCCc2ccccc21 (stereo unspecified),-1.26% (inactive)
11,CC(CO)(CO)NC(=S)NC(=O)c1ccccc1,-2.1% (inactive)
12,COc1ccccc1NC(=O)CSc1nnc(-c2ccc(O)cc2)o1,-0.782% (inactive)
13,Cn1ncc2c(NNC(=O)Cc3cccc4ccccc34)ncnc21,6.03% (active)
14,CC(=O)Nc1nc(C(=O)Nc2nc(-c3sc(C)nc3C)cs2)cs1,5.72% (active)
15,Cc1nc(N2CCCC2C(=O)N2CC3CCC2C3)nc2ccccc12 (stereo unspecified),0.0962% (inactive)
16,CCc1ccc(S(=O)(=O)NCc2csc(-c3ccccc3)n2)cc1,-1.08% (inactive)
17,O=C(Nc1ccc(-c2nnc3n2CCCCC3)cc1)c1ccc(Br)o1,-0.517% (inactive)
18,CCc1cc2cc(OC)ccc2nc1SCC(=O)Nc1nccs1,0.182% (inactive)
19,O=C(C1CC1)N1CC[C@H]2[C@H](CCCN2C/C=C/c2ccco2)C1,0.174% (inactive)
20,CCN(CC)C(=O)C1c2ccccc2C(=O)N(CCOC)C1c1c[nH]c2ccccc12 (stereo unspecified),-0.555% (inactive)
21,CC(Oc1cccc(Cl)c1)C(=O)O/N=C(\N)c1ccncc1 (stereo unspecified),-0.652% (inactive)

row,SMILES,activation
1,CC(C)CC(=O)Nc1ccc(NC(=O)CC(C)C)c(Cl)c1,0.466% (inactive)
2,COc1ccc(OCC(=O)NCC(F)(F)F)c([N+](=O)[O-])c1,1.07% (inactive)
3,C=C(C)CSc1nc2sc3c(c2c(=O)n1-c1ccc(OC)cc1)CC(C)(C)OC3,5.02% (active)
4,CCN(CC)c1nc(Nc2ccccc2)nc(Nc2ccccc2)n1,6.59% (active)
5,Cn1ccc(CC(=O)N2CCOc3ccc(CN4CCCC4)cc3C2)c1,-0.228% (inactive)
6,CCCCN1C(=O)S/C(=C\c2ccc(O)c([N+](=O)[O-])c2)C1=O,-1.5% (inactive)
7,CC(=O)c1ccc(C(=O)NCC2Cc3cc(Cl)cc(-c4ccncc4)c3O2)s1 (stereo unspecified),1.35% (inactive)
8,CC(C)(C)c1ccc(C2/C(=C(/O)c3ccccc3)C(=O)C(=O)N2c2ccc(OCC(=O)O)cc2)cc1 (stereo unspecified),-0.849% (inactive)
9,COc1ccc(C(=O)NNC(=O)c2cccc(Cl)c2)cc1OC,1.28% (inactive)
10,O=C(c1cc(COc2ccc3ncccc3c2)on1)N1C[C@@H]2CCC[C@H]1C2,0.767% (inactive)
11,CCOC(=O)c1cccc(Nc2c(-c3ccccc3)c(=O)c2=O)c1,-1.39% (inactive)
12,COc1cc(C2C(C(=O)Nc3ccccn3)=C(C)NC3=C2C(=O)CCC3)cc(OC)c1OC (stereo unspecified),0.722% (inactive)
13,COC(=O)NNC(=S)Nc1cc(S(=O)(=O)N(C)C)ccc1C,6.15% (active)
14,CCc1cc2c(=O)c(-c3ccc4c(c3)OCCCO4)coc2cc1OC,-0.907% (inactive)
15,CCCCOC(=O)C1=C(C)NC2=C(C(=O)CCC2)C1c1ccccc1[N+](=O)[O-] (stereo unspecified),1.59% (inactive) and 0.946% (inactive)
16,CCOc1cccc(CN2CCOc3ccc(CN4CCNC(=O)C4CC)cc3C2)c1 (stereo unspecified),-1.24% (inactive)
17,COC(=O)c1c(NC(=O)c2ccc(Cl)c(Cl)c2)sc2c1CCCC2,0.167% (inactive)
18,O=C1COc2cc(S(=O)(=O)CCC(=O)N3CCN(c4ccccc4F)CC3)ccc2N1,0.891% (inactive)
19,COc1cc(NC(=O)C2CC(c3ccccc3O)=NO2)c(OC)cc1Cl (stereo unspecified),5.74% (active)
